Results on 18 compounds are retold here after PubChem BioAssay (EPA / NIEHS).

Read-out in test [1]: Interleukin-8 (IL8), CXCL8 (gene 3576)
The test can be described thus: BSK_3C_IL8: BioMAP Diversity Plus: 3C Assay for Interleukin-8 (IL8) Biomarker Activity (AID 2283020). Conditions: primary human endothelial cells (HUVEC); actives raise or lower the signal. The essentials: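 Primary human umbilical vein endothelial cells were dosed for 24 h. IL-8 was quantified by ELISA and fitted bidirectionally against DMSO. Cytotoxicity was assessed in parallel cultures by SRB staining at 560 nm.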

Read-out in test [2]: Monokine induced gamma interferon (MIG), CXCL9 (gene 4283)
The test can be described thus: BSK_3C_MIG: BioMAP Diversity Plus: 3C Assay for Monokine induced gamma interferon (MIG) Biomarker Activity (AID 2283021). Conditions: primary human endothelial cells (HUVEC); actives raise or lower the signal. The essentials:
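HUVEC primary endothelial cultures dosed with chemical; MIG quantified by ELISA at 24 h. Data fitted bidirectionally against DMSO control, with parallel SRB total-protein staining for cytotoxicity.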

Read-out in test [3]: Matrix Metallopeptidase 1 (MMP1), MMP1 (gene 4312)
The experiment in a line: BSK_BE3C_MMP1: BioMAP Diversity Plus: BE3C Assay for Matrix Metallopeptidase 1 (MMP1) Biomarker Activity (AID 2283024). Conditions: primary human bronchial epithelial cells; actives raise or lower the signal. The essentials: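 Human primary bronchial epithelial cells (BE3C system) dosed for 24 h; MMP-1 quantified by ELISA. Bidirectional fit against DMSO; cytotoxicity tracked in parallel cultures by SRB total-protein staining.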

Test [4] can be described thus: BSK_3C_Vis: BioMAP Diversity Plus: 3C Assay for Morphology Visualization (AID 2283025).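 For AC50: light microscopy image of cell morphology used as background control.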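 Note: fitted both ways so gain or loss versus DMSO counts.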 The following applies: primary human endothelial cells (HUVEC). The essentials:
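Human umbilical vein endothelial cell morphology was inspected by light microscopy 24 h after chemical dosing; scored bidirectionally relative to DMSO.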

Read-out in test [5]: Pselectin, SELP (gene 6403)
The experiment in a line: BSK_4H_Pselectin: BioMAP Diversity Plus: 4H Assay for Pselectin Biomarker Activity (AID 2283026). The following applies: primary human endothelial cells (HUVEC); actives raise or lower the signal. The essentials: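 Primary human umbilical vein endothelial cells were treated 24 h, and cell-surface P-selectin was then quantified by ELISA. Bidirectional fit versus DMSO; cytotoxicity checked in parallel cultures by SRB total-protein staining.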

The nature of test [6]: BSK_4H_SRB: Viability Assessment in the BioMAP Diversity Plus: 4H Assay (AID 2283027).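 For AC50: curves fitted both ways versus DMSO so AC50 may be loss or gain.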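 Note: cells exposed to compound for 24 h before staining.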 The following applies: primary human endothelial cells (HUVEC). The method, boiled down: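 Human umbilical vein endothelial cells, 24 h after chemical dosing; total protein measured by 0.1% sulforhodamine B staining after 10% TCA fixation, read at 560 nm. Bidirectional fitting against DMSO.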

Test [7] in a line: BSK_BE3C_SRB: Viability Assessment in the BioMAP Diversity Plus: BE3C Assay (AID 2283028). The following applies: primary human bronchial epithelial cells. The essentials: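 Cytotoxicity read-out: SRB (0.1%) staining of TCA-fixed (10%) human lung bronchial epithelial cells, absorbance 560 nm, 24 h post-dosing. Curves fitted both directions relative to DMSO.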
Read-out in test [8]: Thrombomodulin, THBD (gene 7056)
The experiment in a line: BSK_3C_Thrombomodulin: BioMAP Diversity Plus: 3C Assay for Thrombomodulin Biomarker Activity (AID 2283029). Conditions: primary human endothelial cells (HUVEC); actives raise or lower the signal. The essentials: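 Human umbilical vein endothelial cells were exposed to chemicals for 24 h; cell-surface thrombomodulin quantified by ELISA, with bidirectional fitting against DMSO baseline.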

Test [9] deals with human Vitamin D Receptor (VDR), VDR (gene 7421) (UniProt P11473). The experiment in a line: ATG_VDR_TRANS: Attagene TRANS-FACTORIAL HepG2 Assay for human Vitamin D Receptor (VDR) (AID 2283022; active = hit-call score of the fitted dose curve at least 0.9, where 1 is the maximum). The method, boiled down:
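Transactivation by an exogenous VDR-Gal4 chimera in transiently transfected HepG2 cells was measured as reporter transcript level 24 hours after chemical treatment. RT-PCR products were analysed by capillary electrophoresis and fitted in the positive direction relative to DMSO.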

Test [10] can be described thus: BSK_3C_SRB: Viability Assessment in the BioMAP Diversity Plus: 3C Assay (AID 2283023).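 Note: fitted both ways against DMSO so a hit may be signal rise or drop.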 The following applies: primary human endothelial cells (HUVEC). The essentials: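 Cytotoxicity readout in parallel HUVEC 3C cultures: after 24 h compound exposure, cells fixed with 10% TCA, stained with 0.1% SRB and read at 560 nm. Gain or loss relative to DMSO fitted.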

For orientation: AC50 means the midpoint of the concentration-response curve, whichever way the signal moves.

Inconclusive results are not listed. The source made the active and inactive calls. Rule for the calls, unless noted: active = hit-call score of the fitted dose curve at least 0.9, where 1 is the maximum; inactive = score below 0.9.

Chain of human Vitamin D Receptor (VDR), VDR (gene 7421) (P11473 whole entry, looked up, the tested form may be a part): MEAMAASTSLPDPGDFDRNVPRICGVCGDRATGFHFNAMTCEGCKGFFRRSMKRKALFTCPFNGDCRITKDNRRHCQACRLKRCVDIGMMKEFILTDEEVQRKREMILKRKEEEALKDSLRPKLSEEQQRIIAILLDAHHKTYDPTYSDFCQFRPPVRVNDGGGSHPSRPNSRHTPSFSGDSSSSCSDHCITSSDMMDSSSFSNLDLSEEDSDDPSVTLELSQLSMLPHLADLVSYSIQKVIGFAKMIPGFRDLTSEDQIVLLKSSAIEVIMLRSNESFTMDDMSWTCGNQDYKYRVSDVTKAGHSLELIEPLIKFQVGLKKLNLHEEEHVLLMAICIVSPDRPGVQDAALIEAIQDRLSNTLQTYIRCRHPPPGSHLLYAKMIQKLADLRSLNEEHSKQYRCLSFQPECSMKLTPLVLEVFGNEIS

Turning to `O=C1CCCCCCCCCCC1`, the result in test [1], in test [2], in test [3], in test [4], in test [5] and in test [6] was inactive. Also, the outcome in [7] and in test [8] was inactive.
For the compound `O=C(O)c1ccc2c(c1)C(=O)OC2=O`, the call in test [9] was inactive.
For `C=Cc1cccc(C)c1`, the call in [9] was inactive.
As to `CC1=NN(c2ccc(S(=O)(=O)O)cc2)C(=O)C1N=Nc1ccccc1` (stereo unspecified), in test [9], the outcome was inactive.
Take `CCCCCCCCCCCCCCCCCCOS(=O)(=O)O`: the AC50 in [9] is 119 µM (active).
On to `CCCCCCC=O`, for which the outcome in [1], in [2], in test [3], in test [4], in test [5] and in [6] was inactive. The outcome in test [7] and in test [8] was inactive.
In the case of `CCOC(=O)C1=NN(c2ccc(Cl)cc2Cl)C(C)(C(=O)OCC)C1` (stereo unspecified), the result in test [1], in test [2], in test [3], in test [5], in test [7] and in test [8] was inactive. The AC50 in test [4] was 37.5 µM (active); in test [6], 12.4 µM (active).
Regarding `Cc1c(O)cccc1O`, the result in test [1], in test [2], in [3], in test [4], in test [5] and in [6] was inactive. Also, the outcome in test [7] and in test [8] was inactive.
With `Oc1c(Cl)cc(Cl)c(Cl)c1Cl`, the AC50 is 20 µM (active) in test [1]; 4.31 µM (active) in test [3]; 16.6 µM (active) in test [4]; 31.5 µM (active) in test [5]; 24.5 µM (active) in [6]. Further, the outcome in test [2], in test [7] and in [8] was inactive.
As for `COc1ccc(C(=O)c2ccccc2)c(O)c1`, the result in test [1], in test [2], in test [3], in [4], in test [5] and in test [6] was inactive. Also, the result in [7] and in test [8] was inactive. Further, the AC50 in test [10] is 4.55 µM (active).
On to `Nc1nc(N)nc(-c2ccccc2)n1`, for which the result in [1], in [2], in test [3], in test [5], in [6] and in [7] was inactive. Moreover, in test [8], the outcome was inactive.
`CC(C)C(=O)OCCc1ccccc1`: the result in test [1], in test [2], in test [3], in test [5], in test [6] and in test [7] was inactive. In test [8], the outcome was inactive.
Consider `CC1(C)C(=O)N(CO)C(=O)N1CO`, for which the result in [9] was inactive.
For the compound `O=C(O)CC(C(=O)O)S(=O)(=O)O` (stereo unspecified), in [9], the compound was classed as inactive.
Take `CC1=CC=C(C(C)C)CC1`: the result in test [1], in test [2], in test [3], in test [4], in [5] and in test [6] was inactive. Besides, the outcome in test [7] and in test [8] was inactive.
Regarding `CCC1(C)C(=O)N(Cl)C(=O)N1Cl` (stereo unspecified), the result in [1], in test [2], in test [10], in [3], in test [4] and in test [5] was inactive. Also, the result in [6], in [7] and in test [8] was inactive.
`CC(C)CCCCCOC(=O)CS`: the outcome in [1], in test [2], in test [10], in test [3], in [4] and in test [5] was inactive. For the same compound, the result in test [6], in test [7] and in test [8] was inactive.
Take `CCCCCCCCCC(C)=O`: the result in test [9] was inactive.
